# Results reported in publication PMC7862700, “An all-to-all approach to the identification of sequence-specific readers for epigenetic DNA modifications on cytosine”.
# Assays:
# Test in all cases: DAPPL (digital affinity profiling via proximity ligation, sequencing); 10 mM Tris-HCl pH 7.5, 50 mM NaCl, 1 mM DTT, 4% glycerol, room temperature, 30 min; GST-TFs on glutathione beads, 16-mer random dsDNA library, 0.1% formaldehyde crosslink after washing; high values mean tight binding
# [1] = target: T1, FEV (Homo sapiens, UniProt Q99581 1-238); details: protein: recombinant; tags: N-terminal GST; dsDNA, one strand shown
# T1 sequence: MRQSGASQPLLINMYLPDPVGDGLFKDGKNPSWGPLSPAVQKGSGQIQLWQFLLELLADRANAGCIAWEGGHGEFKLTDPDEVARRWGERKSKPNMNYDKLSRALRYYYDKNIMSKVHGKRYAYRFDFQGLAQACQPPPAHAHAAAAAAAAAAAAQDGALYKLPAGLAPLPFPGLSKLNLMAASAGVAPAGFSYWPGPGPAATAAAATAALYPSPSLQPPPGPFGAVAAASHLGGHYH
# Outline: (§1)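 Yeast served to express human transcription factors as GST fusions, which were then captured on glutathione beads and labelled with DNA barcodes. Pooled with a tag-only sample, they were incubated with 200 nmole of a 16-mer random double-stranded DNA library for 30 min at room temperature in Tris/NaCl/DTT/glycerol buffer, washed, crosslinked with 0.1% formaldehyde, ligated by proximity, amplified by PCR and sequenced. Dividing each hexamer's read frequency for a factor by its frequency for the tag-only sample gives the binding signal.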
# [2] = target: ETV5 (Homo sapiens, UniProt P41161 1-510); details: protein: recombinant; tags: N-terminal GST; dsDNA, one strand shown
# Sequence of ETV5 (P41161 whole entry): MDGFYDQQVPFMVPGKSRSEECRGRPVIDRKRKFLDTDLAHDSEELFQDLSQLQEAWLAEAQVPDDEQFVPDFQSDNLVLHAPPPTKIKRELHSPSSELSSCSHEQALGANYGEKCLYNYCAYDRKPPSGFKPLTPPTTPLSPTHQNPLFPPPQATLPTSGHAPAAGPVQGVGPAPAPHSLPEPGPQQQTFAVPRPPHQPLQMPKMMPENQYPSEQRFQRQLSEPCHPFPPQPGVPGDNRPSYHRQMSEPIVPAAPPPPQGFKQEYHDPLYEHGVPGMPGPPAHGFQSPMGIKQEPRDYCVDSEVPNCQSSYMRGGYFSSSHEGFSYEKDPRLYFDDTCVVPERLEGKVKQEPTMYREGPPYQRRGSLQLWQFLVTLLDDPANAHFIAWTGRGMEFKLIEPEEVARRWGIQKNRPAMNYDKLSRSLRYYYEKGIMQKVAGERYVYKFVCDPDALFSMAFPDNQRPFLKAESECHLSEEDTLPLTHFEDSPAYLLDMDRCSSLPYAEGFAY
# Outline: as §1
# [3] = target: HSF1 (Homo sapiens, UniProt Q00613 1-529); details: protein: recombinant; tags: N-terminal GST; chain copies: 3; dsDNA, one strand shown
# Sequence of HSF1 (Q00613 whole entry): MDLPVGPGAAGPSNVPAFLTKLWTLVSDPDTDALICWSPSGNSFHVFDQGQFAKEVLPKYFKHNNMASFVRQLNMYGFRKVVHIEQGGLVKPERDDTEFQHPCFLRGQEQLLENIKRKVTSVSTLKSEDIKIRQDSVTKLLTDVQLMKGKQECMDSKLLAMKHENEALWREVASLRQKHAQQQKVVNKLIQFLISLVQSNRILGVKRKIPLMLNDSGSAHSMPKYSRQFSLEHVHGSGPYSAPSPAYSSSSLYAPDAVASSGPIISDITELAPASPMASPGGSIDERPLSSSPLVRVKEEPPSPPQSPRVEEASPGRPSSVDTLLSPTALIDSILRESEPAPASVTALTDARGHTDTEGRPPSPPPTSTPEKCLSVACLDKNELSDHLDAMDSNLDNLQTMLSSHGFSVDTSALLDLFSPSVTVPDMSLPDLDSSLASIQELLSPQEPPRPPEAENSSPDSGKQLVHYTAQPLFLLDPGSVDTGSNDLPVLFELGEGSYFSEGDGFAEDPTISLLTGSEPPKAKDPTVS
# Outline: as §1
# [4] = target: T2, SPIC (Homo sapiens, UniProt Q8N5J4 1-248); details: protein: recombinant; tags: N-terminal GST; dsDNA, one strand shown
# T2 sequence: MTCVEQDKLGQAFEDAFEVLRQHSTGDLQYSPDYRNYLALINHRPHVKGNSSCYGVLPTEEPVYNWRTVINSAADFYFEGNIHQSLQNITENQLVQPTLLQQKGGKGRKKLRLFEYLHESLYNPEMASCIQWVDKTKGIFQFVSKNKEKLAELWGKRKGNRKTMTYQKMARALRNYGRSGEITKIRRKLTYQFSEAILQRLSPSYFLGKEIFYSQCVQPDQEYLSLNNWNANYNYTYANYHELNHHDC
# Outline: as §1
# [5] = target: ELF4 (Homo sapiens, UniProt Q99607 1-663); details: protein: recombinant; tags: N-terminal GST; dsDNA, one strand shown
# Sequence of ELF4 (Q99607 whole entry): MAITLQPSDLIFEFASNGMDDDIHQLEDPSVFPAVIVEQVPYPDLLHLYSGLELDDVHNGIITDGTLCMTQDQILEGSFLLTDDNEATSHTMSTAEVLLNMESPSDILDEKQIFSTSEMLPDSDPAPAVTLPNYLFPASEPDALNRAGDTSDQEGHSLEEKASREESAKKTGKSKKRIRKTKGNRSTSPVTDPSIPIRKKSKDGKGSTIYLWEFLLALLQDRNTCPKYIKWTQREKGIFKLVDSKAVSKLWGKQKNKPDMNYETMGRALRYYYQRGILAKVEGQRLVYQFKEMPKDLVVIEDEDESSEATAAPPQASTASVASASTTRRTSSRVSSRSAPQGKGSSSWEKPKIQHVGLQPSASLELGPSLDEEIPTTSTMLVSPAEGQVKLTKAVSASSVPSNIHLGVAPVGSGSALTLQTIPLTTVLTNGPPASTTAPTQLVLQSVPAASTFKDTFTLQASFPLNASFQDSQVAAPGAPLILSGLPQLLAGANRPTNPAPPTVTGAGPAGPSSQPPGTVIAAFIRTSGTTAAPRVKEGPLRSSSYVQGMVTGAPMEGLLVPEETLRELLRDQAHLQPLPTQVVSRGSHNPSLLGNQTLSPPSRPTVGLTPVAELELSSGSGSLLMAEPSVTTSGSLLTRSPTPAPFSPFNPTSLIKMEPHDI
# Outline: as §1
# [6] = target: T3, ELK4 (Homo sapiens, UniProt P28324-2 1-405); details: protein: recombinant; tags: N-terminal GST; dsDNA, one strand shown
# T3 sequence: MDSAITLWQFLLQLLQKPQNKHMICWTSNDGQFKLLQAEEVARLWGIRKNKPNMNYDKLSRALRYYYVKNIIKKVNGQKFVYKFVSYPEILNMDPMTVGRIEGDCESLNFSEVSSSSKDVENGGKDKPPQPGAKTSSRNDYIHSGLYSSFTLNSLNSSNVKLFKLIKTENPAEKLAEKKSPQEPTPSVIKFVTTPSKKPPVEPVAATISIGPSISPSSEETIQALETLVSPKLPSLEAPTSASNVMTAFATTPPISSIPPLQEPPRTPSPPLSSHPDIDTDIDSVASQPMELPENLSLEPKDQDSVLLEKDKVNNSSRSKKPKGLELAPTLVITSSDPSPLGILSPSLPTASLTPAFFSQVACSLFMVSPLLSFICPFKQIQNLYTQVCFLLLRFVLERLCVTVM
# Outline: as §1
# [7] = target: T4, ETV2 (Homo sapiens, UniProt O00321 1-342); details: protein: recombinant; tags: N-terminal GST; dsDNA, one strand shown
# T4 sequence: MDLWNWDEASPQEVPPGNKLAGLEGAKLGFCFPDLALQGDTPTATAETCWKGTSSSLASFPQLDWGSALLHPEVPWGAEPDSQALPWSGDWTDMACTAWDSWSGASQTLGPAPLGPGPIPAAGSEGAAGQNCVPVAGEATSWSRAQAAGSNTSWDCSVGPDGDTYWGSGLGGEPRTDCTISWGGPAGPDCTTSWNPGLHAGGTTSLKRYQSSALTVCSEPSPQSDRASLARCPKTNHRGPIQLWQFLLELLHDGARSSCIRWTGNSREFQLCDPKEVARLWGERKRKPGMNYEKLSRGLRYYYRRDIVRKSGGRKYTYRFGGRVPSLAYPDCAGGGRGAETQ
# Outline: as §1
# [8] = target: T5, ELF3 (Homo sapiens, UniProt P78545 1-371); details: protein: recombinant; tags: N-terminal GST; dsDNA, one strand shown
# T5 sequence: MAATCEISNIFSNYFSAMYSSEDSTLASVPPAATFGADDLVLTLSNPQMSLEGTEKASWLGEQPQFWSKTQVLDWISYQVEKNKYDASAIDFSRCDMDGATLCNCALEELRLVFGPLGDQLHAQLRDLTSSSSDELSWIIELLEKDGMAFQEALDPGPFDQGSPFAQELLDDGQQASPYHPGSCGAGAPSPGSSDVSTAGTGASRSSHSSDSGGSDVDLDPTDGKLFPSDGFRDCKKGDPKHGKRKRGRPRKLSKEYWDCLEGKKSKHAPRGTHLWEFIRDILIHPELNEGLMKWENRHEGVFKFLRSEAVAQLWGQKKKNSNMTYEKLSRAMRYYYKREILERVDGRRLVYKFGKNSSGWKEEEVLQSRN
# Outline: as §1
# [9] = target: ETV1 (Homo sapiens, UniProt P50549 1-477); details: protein: recombinant; tags: N-terminal GST; dsDNA, one strand shown
# Sequence of ETV1 (P50549 whole entry): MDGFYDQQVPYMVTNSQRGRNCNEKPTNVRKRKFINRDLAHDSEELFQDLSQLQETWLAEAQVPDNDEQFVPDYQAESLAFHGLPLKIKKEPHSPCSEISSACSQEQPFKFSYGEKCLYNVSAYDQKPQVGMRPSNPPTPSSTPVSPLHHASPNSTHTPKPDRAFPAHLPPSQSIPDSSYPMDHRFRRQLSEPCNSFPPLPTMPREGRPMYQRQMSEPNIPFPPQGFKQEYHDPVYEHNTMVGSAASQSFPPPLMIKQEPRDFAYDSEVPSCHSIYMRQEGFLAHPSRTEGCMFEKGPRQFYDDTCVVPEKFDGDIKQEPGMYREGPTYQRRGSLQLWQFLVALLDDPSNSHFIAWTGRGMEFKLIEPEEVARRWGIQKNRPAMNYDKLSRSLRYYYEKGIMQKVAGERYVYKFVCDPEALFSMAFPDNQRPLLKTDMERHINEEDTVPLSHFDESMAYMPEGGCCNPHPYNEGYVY
# Outline: as §1
# [10] = target: T6, ERF (Homo sapiens, UniProt P50548 1-548); details: protein: recombinant; tags: N-terminal GST; dsDNA, one strand shown
# T6 sequence: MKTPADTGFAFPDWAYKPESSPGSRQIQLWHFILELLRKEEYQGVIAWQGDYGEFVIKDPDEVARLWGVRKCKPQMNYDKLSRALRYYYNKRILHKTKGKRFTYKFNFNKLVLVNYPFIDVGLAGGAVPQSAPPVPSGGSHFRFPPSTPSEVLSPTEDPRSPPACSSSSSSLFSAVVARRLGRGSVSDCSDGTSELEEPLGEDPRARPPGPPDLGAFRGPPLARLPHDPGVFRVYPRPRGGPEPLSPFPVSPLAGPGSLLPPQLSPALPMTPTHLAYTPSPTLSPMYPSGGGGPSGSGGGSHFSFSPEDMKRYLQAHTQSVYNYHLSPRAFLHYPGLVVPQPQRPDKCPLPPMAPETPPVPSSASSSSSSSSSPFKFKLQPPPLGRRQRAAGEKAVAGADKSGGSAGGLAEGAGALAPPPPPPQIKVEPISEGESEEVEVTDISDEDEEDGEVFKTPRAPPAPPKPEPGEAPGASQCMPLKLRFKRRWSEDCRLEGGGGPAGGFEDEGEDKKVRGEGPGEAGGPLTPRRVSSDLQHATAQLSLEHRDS
# Outline: as §1
# [11] = target: T7, ETV3L (Homo sapiens, UniProt Q6ZN32 1-361); details: protein: recombinant; tags: N-terminal GST; dsDNA, one strand shown
# T7 sequence: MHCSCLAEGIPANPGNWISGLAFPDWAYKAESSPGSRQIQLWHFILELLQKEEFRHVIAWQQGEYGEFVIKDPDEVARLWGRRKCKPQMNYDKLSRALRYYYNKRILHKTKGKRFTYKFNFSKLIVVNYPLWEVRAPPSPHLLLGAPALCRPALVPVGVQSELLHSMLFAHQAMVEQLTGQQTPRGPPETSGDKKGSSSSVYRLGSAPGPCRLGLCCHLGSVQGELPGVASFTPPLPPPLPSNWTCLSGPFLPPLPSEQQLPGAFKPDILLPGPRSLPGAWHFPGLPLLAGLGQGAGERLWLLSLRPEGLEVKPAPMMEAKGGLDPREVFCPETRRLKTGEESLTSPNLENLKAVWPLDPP
# Outline: as §1
# [12] = target: T8, ETS2 (Homo sapiens, UniProt P15036 1-469); details: protein: recombinant; tags: N-terminal GST; dsDNA, one strand shown
# T8 sequence: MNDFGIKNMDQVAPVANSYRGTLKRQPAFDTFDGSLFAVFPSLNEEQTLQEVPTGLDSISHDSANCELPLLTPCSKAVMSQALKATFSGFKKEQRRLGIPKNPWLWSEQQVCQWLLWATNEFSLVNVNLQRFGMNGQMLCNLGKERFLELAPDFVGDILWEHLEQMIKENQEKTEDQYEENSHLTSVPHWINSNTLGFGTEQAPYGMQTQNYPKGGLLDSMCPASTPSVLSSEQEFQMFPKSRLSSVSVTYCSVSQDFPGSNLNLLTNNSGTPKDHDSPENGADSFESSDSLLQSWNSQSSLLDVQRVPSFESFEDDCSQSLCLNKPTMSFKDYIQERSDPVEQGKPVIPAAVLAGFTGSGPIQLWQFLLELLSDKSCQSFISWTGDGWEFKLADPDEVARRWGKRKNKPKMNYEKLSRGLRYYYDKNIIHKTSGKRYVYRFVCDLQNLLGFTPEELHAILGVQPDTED
# Outline: as §1
# [13] = target: T9, SPDEF (Homo sapiens, UniProt O95238 1-335); details: protein: recombinant; tags: N-terminal GST; dsDNA, one strand shown
# T9 sequence: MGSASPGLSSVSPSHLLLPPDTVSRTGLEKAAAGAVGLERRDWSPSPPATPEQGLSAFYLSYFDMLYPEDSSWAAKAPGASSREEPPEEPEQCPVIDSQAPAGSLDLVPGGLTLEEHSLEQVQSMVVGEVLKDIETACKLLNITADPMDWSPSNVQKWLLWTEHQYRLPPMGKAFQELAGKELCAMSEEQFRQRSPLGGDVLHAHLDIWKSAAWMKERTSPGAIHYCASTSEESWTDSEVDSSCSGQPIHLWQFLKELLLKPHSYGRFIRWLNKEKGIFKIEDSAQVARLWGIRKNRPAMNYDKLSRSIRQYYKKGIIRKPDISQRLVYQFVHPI
# Outline: as §1
# [14] = target: T10, ETV7 (Homo sapiens, UniProt Q9Y603 1-341); details: protein: recombinant; tags: N-terminal GST; dsDNA, one strand shown
# T10 sequence: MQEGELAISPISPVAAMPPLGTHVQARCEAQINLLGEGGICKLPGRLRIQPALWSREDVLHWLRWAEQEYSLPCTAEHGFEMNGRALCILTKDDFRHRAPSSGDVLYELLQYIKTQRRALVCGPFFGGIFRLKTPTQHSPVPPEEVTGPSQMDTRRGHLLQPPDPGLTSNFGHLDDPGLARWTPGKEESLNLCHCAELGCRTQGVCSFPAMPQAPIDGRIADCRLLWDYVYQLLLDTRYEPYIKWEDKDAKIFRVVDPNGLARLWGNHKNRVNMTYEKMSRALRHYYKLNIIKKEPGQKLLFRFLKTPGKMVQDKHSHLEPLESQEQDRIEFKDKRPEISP
# Outline: as §1
# [15] = target: T11, ELF5 (Homo sapiens, UniProt Q9UKW6-2 1-255); details: protein: recombinant; tags: N-terminal GST; dsDNA, one strand shown
# T11 sequence: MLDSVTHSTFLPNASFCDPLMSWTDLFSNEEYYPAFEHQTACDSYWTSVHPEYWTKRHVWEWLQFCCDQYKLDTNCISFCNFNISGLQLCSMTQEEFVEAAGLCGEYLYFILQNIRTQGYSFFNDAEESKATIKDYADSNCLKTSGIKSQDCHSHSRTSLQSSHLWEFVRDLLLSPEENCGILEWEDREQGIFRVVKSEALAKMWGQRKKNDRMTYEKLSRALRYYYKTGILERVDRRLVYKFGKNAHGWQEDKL
# Outline: as §1
# [16] = target: T12, ETV3 (Homo sapiens, UniProt P41162-2 1-143); details: protein: recombinant; tags: N-terminal GST; dsDNA, one strand shown
# T12 sequence: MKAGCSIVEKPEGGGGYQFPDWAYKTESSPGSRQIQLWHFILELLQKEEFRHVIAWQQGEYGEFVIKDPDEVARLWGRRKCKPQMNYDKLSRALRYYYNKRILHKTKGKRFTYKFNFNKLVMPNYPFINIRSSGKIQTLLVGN
# Outline: as §1
# [17] = target: ETV6 (Homo sapiens, UniProt P41212 1-452); details: protein: recombinant; tags: N-terminal GST; dsDNA, one strand shown
# Sequence of ETV6 (P41212 whole entry): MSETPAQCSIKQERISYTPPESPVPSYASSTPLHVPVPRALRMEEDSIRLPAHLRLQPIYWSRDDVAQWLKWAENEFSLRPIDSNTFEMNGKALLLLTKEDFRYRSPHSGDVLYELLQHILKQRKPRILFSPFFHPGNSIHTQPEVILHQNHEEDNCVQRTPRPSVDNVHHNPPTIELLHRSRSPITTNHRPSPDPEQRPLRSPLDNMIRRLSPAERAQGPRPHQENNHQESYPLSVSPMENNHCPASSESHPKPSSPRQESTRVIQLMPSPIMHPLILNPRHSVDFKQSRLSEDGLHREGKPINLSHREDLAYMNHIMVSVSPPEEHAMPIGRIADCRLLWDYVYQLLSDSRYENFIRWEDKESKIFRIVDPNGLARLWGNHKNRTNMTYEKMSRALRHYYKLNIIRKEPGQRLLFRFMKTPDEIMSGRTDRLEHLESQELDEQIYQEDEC
# Outline: as §1
sequence,measurement,setting,value
ATGGGC,binding signal,[1],"1.28 fold enrichment (6-mer frequency, TF over GST control)"
same,binding signal,[2],"1.25 fold enrichment (6-mer frequency, TF over GST control)"
same,binding signal,[3],"1.03 fold enrichment (6-mer frequency, TF over GST control)"
same,binding signal,[4],"1.35 fold enrichment (6-mer frequency, TF over GST control)"
same,binding signal,[5],"1.35 fold enrichment (6-mer frequency, TF over GST control)"
same,binding signal,[6],"1.49 fold enrichment (6-mer frequency, TF over GST control)"
same,binding signal,[7],"1.17 fold enrichment (6-mer frequency, TF over GST control)"
same,binding signal,[8],"1.24 fold enrichment (6-mer frequency, TF over GST control)"
same,binding signal,[9],"1.19 fold enrichment (6-mer frequency, TF over GST control)"
same,binding signal,[10],"1.17 fold enrichment (6-mer frequency, TF over GST control)"
same,binding signal,[11],"1.3 fold enrichment (6-mer frequency, TF over GST control)"
same,binding signal,[12],"1.28 fold enrichment (6-mer frequency, TF over GST control)"
same,binding signal,[13],"1.24 fold enrichment (6-mer frequency, TF over GST control)"
same,binding signal,[14],"1.22 fold enrichment (6-mer frequency, TF over GST control)"
same,binding signal,[15],"1.26 fold enrichment (6-mer frequency, TF over GST control)"
same,binding signal,[16],"1.23 fold enrichment (6-mer frequency, TF over GST control)"
same,binding signal,[17],"1.33 fold enrichment (6-mer frequency, TF over GST control)"
